Screening results from PubChem.
Only some compounds are listed: those with a hit (about 28% of all), similar ones and a draw of the others.
CYP2C9 inh: blocks human cytochrome P450 2C9 | 20% of 96,000 active | CYP2C9 Supersomes, luciferin-H conversion, luminescence | inhibition, % at 5 µM;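 active = blocking of liver enzyme CYP2C9 beyond about 50% at 5 µM, limit read from the data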
CYP2C19 inhib: human CYP2C19 inhibition; CYP2C19 Supersomes, luciferin-H EGE luminescence, 30 min; inhibition, % at 5 µM; 21% of 96,000 active; AID 778;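 active = CYP2C19 inhibition above a set limit at 5 µM in the primary screen, cut at about 50% in these data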;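 note: plate controls were negative control wells for no effect and 2.5 mM tranylcypromine positive control for full effect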
CYP2C19 activ: activators of human cytochrome P450 2C19. P33261. recombinant CYP2C19, luciferin-H EGE luminescence; active compounds read high; 0 = fully inhibited enzyme, 1 = untreated enzyme. activation factor at 5 µM. 96,000 tested, under 10 active. AID 1025;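 active = activation factor of at least 2 at 5 µM in the primary screen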;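 note: 0 = wells with 2.5 mM tranylcypromine and 1 = vehicle-only wells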
CYP2C9 act: activators of human CYP2C9; recombinant CYP2C9, luciferin-H conversion, luminescence; active compounds read high; factor 1 = untreated enzyme, 0 = blocked; AID 1024; 1.4% of 96,000 active; activation factor at 5 µM; P11712;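 active = activation factor of 2 or more for CYP2C9 at a 5 µM dose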;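 note: 0 = sulfaphenazole-blocked wells and 1 = vehicle-only wells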
Mac1 fbg inh: CD11b/CD18-fibrinogen binding inhibition; P05107+P11215; K562 CD11b/CD18 adhesion to fibrinogen, ATPlite luminescence; Mn2+ added to activate the integrin; inhibition, % at 10 µM; 0.54% of 93,000 active;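 active = primary inhibition of 50% or more at 10 µM, then 40% or more on retest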
Target sequence (P05107 whole entry, looked up, other chains not shown): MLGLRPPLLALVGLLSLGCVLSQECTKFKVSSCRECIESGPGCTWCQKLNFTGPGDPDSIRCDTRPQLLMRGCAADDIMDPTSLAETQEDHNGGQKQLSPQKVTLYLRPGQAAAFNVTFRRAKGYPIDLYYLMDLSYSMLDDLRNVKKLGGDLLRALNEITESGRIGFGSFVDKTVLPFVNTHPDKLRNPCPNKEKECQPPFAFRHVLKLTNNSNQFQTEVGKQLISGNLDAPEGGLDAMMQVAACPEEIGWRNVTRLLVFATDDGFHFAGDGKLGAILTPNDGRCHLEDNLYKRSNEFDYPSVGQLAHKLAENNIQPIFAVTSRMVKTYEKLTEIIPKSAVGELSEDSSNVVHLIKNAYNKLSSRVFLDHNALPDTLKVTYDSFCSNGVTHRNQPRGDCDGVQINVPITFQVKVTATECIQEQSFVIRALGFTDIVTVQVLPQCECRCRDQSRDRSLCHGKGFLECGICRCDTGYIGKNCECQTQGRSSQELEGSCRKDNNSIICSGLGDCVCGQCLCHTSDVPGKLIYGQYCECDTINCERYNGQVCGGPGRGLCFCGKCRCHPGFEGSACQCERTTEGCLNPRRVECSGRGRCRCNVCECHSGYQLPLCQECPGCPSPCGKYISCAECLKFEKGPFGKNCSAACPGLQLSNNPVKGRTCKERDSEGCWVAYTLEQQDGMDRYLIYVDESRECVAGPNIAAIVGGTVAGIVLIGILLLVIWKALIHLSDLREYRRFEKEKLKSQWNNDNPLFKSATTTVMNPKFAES
CD11b adhes enh: increases human CD11b/CD18 adhesion to fibrinogen; P05107+P11215; activation, % at 10 µM; 0.07% of 93,000 active; K562 CD11b/CD18 adhesion to fibrinogen, ATPlite luminescence;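 active = 10 µM primary screen giving 50% or more activity, confirmed by 40% or more on retest at that dose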
Numbers without * were called inactive; · = no result given.

SMILES | CYP2C9 inh | CYP2C19 inhib | CYP2C19 activ | CYP2C9 act | Mac1 fbg inh | CD11b adhes enh
CC1(C)N(O)CC(c2cccs2)=[N+]1[O-] | -6.7 | -4.5 | 1 | 1.1 | -28.5 | 4.8
Cc1cccc(NC(=O)C2CCCN2S(=O)(=O)c2cccc3cccnc23)c1 (centres undefined) | 70.1* | 27.3 | 0.7 | 0.3 | 0.7 | 0.2
N#C/C(=C\c1cn(Cc2ccccc2C#N)c2ccccc12)C(=O)NCc1cccs1 | 60.3* | 16.0 | 0.8 | 0.4 | 14.8 | 3.1
O=C(ONC1=NCCCCC1)c1ccc(Cl)cc1 | -10.5 | 7.7 | 0.9 | 1.1 | 11.8 | -9.1
CCC(=O)NC(c1ccccc1Cl)c1c(O)ccc2ccccc12 (centres undefined) | · | · | · | · | 12.8 | -5.2
O=C(Cn1cc(C(F)(F)F)ccc1=O)Nc1cccc(S(=O)(=O)N2CCOCC2)c1 | · | · | · | · | -14.9 | -3.0
O=C(Cn1c(C(F)(F)F)nc2ccccc21)c1ccc(Cl)cc1 | 43.9 | 99.6* | 0 | 0.6 | 1.0 | -5.5
CCc1cccc(OCCCCN(CC)CC)c1 | 6.4 | 7.9 | 0.9 | 0.9 | 2.6 | -2.4
Cc1cccc(NS(=O)(=O)c2ccc(C3CCCCC3)cc2)c1 | 43.9 | 69.3* | 0.3 | 0.6 | 93.0 | -7.7
O=C(O)c1cc(S(=O)(=O)Nc2ccc3c(c2)OCCO3)c(Cl)cc1Cl | 51.3* | 14.9 | 0.9 | 0.5 | -8.9 | -1.5
Cc1nnc(NC(=O)CSc2ccccn2)s1 | -12.9 | -5.4 | 1.1 | 1.1 | -1.7 | -1.2
COc1ccc(C/C(O)=C(\C#N)c2nc3ccccc3[nH]2)cc1OC | 50.5* | -3.2 | 1 | 0.5 | -3.0 | -1.8
CCOc1ccc(N2CC(C(=O)NCCN3C(=O)S/C(=C\c4ccc(OC)cc4)C3=O)CC2=O)cc1 (centres undefined) | · | · | · | · | -7.1 | 1.4
COc1ccc(S(=O)(=O)N(CC(=O)NCC2CCCO2)c2ccc(F)cc2)cc1OC (centres undefined) | 27.5 | 53.2* | 0.5 | 0.7 | -10.3 | -0.9
COc1ccc(C(=O)NCC23C=CC(O2)C2C(=O)N(Cc4ccccc4)C(=O)C23)cc1 (centres undefined) | 34.2 | 62.1* | 0.4 | 0.7 | 2.6 | 1.0
C(=N\Nc1ccc(-n2ccnc2)nn1)/c1ccccc1 | 93.4* | 98.2* | 0 | 0.1 | 6.7 | -3.7
O=C(CN(C(=O)c1ccc(Cl)cc1)N1C(=O)C2CCCCC2C1=O)c1ccc(Cl)cc1 (centres undefined) | 8.1 | 5.6 | 0.9 | 0.9 | · | ·
Brc1c(OCCOCCn2cncn2)ccc2ccccc12 | 94.9* | 99.3* | 0 | 0.1 | -10.1 | -3.1
COc1ccc(C(=O)NCCn2ccc3ccccc32)c(OC)c1 | 4.9 | 99.8* | 0 | 1 | -9.5 | 2.1
CCOc1ccc(C(=O)NCC(=O)OC2CCOC2=O)cc1OCC (centres undefined) | -6.9 | -1.0 | 1 | 1.1 | -21.3 | 1.9
O=C(c1cn(CC(=O)N2CCCCC2)c2ccccc12)C1CC1 | -15.8 | 51.9* | 0.5 | 1.2 | -12.4 | -1.7
CC(C)N(Cc1nc(-c2ccccc2)no1)C(=O)CN(C)S(=O)(=O)c1ccc(Br)cc1 | 58.2* | 51.9* | 0.5 | 0.4 | -12.2 | -1.2
COCc1nnc(NC(=O)c2ccc(S(=O)(=O)N(C)c3ccccc3)cc2)o1 | 77.1* | 5.0 | 0.9 | 0.2 | -21.8 | -0.7
CC(C)COC(=O)c1ccc2c(c1O)C(=O)c1ccccc1C2=O | 36.2 | -35.8 | 1.4 | 0.6 | 17.6 | -2.8
Cc1cccc(N2CCN(C(=O)CCNC(=O)Cn3ccc4ccccc4c3=O)CC2)c1C | 0.1 | -2.0 | 1 | 1 | 2.6 | 0.2
SMILES | CYP2C9 inh | CYP2C19 inhib | CYP2C19 activ | CYP2C9 act | Mac1 fbg inh | CD11b adhes enh
NC(=O)CN(c1ccccc1)C1SC(=O)N(Cc2ccccc2)C1=O (centres undefined) | 13.8 | 52.4* | 0.5 | 0.9 | -17.7 | -1.1
O=C(CCCN1C(=O)c2ccccc2C1=O)NC1CCCCCC1 | 38.7 | 44.1 | 0.6 | 0.6 | 3.0 | -3.3
O=C(Nc1nc(-c2ccccc2)c(C(=O)c2ccccc2)s1)c1ccc(S(=O)(=O)N2CCCC2)cc1 | · | · | · | · | 53.7 | 30.9
Cc1ccc(S(=O)(=O)N/N=C\c2cn(-c3ccccc3)nc2-c2ccccc2)cc1 | 66.8* | 27.7 | 0.7 | 0.3 | · | ·
Cc1cc2cc(CN(CC3CCCO3)C(=O)c3cnccn3)c(=O)[nH]c2cc1C (centres undefined) | 17.9 | 11.2 | 0.9 | 0.8 | 5.5 | -0.1
COc1cccc(-n2cnc3cccc(N)c32)c1 | -125.4 | 36.8 | 0.6 | 2.3* | 27.8 | -1.0
c1ccc(CNc2nc3ccccc3[nH]2)cc1 | 2.2 | 48.1 | 0.5 | 1 | 12.1 | -0.3
CCCCCn1c(C(C)NC(=O)CCC)nc2ccccc21 (centres undefined) | 9.1 | -1.2 | 1 | 0.9 | -25.9 | 2.4
Cc1cc(C(=O)N2CCC(Cc3ccccc3)CC2)ccc1[N+](=O)[O-] | 10.6 | 77.8* | 0.2 | 0.9 | · | ·
Cn1c(=O)c2c(nc(NCc3ccccc3)n2CCCc2ccccc2)n(C)c1=O | 41.2 | 26.2 | 0.7 | 0.6 | -6.0 | 0.9
COc1ccc(-c2nc(C#N)c(NCc3ccccc3Cl)o2)cc1 | -11.3 | -18.9 | 1.2 | 1.1 | 5.0 | 1.5
C=C(c1ccc(OC)cc1)c1ccc(OC)cc1 | 36.2 | -14.5 | 1.1 | 0.6 | -3.6 | -1.5
COc1ccccc1C1CN(c2ccc(F)cc2F)N=C1c1cccs1 (centres undefined) | 91.2* | 69.9* | 0.3 | 0.1 | 11.1 | 2.6
Cc1nc(Oc2cccc(Cl)c2)c2oc3ccccc3c2n1 | 2.9 | -3.6 | 1 | 1 | 16.4 | -3.9
CC(=O)Cc1nsc(NC(=O)c2c(-c3ccccc3Cl)noc2C)n1 | 75.2* | 1.0 | 1 | 0.2 | -10.8 | -3.5
O=C(CS(=O)(=O)c1cccc(Cl)c1)Nc1ccccc1Cl | -71.0 | 77.6* | 0.2 | 1.7 | · | ·
CCOC(=O)c1nn(-c2ccccc2C)c(=O)c(C#N)c1C | 7.9 | 64.8* | 0.4 | 0.9 | 1.2 | -1.9
O=C(Cn1nc(Cl)nc1Cl)Nc1ccccc1 | 10.7 | 40.5 | 0.6 | 0.9 | -0.7 | -1.1
CC(=O)Nc1ccc(C(=O)CSc2ncn(-c3ccccc3)n2)cc1 | 74.9* | 67.3* | 0.3 | 0.3 | -6.2 | 0.1
Cc1nnc(SCC(=O)N2CC(=O)Nc3ccccc32)n1C | 0.8 | 4.5 | 1 | 1 | -20.3 | -5.2
CC(=O)OC1c2ccccc2C(=O)N1Cc1ccccc1Cl (centres undefined) | -17.9 | 98.9* | 0 | 1.2 | 7.5 | 5.2
COc1c(C)cc(Br)cc1C(=O)Nc1cccc(NC(=O)c2ccco2)c1 | 83.1* | 97.1* | 0 | 0.2 | -0.1 | 0.6
